Laboratory results published in PubChem BioAssay AID1159580 (chemical genetic matrix, 2015).
“And” between values parts separate entries of the source, which are not always exact repeats. Identical values can stand only once. Screen size: about 5,500 compounds; about 2,000 (36%) were called active. Roughly 18% stayed inconclusive and do not appear here. Rule as the data show it: active = normalized growth mostly below about 0.91 (no sharp cut-off); inconclusive = no clear call, values can overlap the other calls; inactive = mostly above about 0.92. The list shows a part of the results.

Test: chemical genetic growth profiling, strain panel (AID 1159580);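 also: tested at 20 µM; growth read once vehicle control cultures reached saturation at 30 °C; 1 = growth at the plate median or of vehicle wells; lower values mean less growth of the strain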
Details: growth OD
[1] = S. cerevisiae deletion strains, locus YAL013W, strain DEP1, stronger effect = lower value
[2] = S. cerevisiae deletion strains, locus YBR229C, strain ROT2, stronger effect = lower value
[3] = S. cerevisiae deletion strains, locus YDL101C, strain DUN1, stronger effect = lower value
[4] = S. cerevisiae deletion strains, locus YDR150W, strain NUM1, stronger effect = lower value
[5] = S. cerevisiae deletion strains, locus YEL061C, strain CIN8, stronger effect = lower value
[6] = S. cerevisiae deletion strains, locus YGR078C, strain PAC10, stronger effect = lower value
[7] = S. cerevisiae deletion strains, locus YGR229C, strain SMI1, stronger effect = lower value
[8] = S. cerevisiae deletion strains, locus YHR030C, strain SLT2, stronger effect = lower value
[9] = S. cerevisiae deletion strains, locus YKL190W, strain CNB1, stronger effect = lower value
[10] = S. cerevisiae deletion strains, locus YLR039C, strain RIC1, stronger effect = lower value
[11] = S. cerevisiae deletion strains, locus YMR263W, strain SAP30, stronger effect = lower value
[12] = S. cerevisiae deletion strains, locus YMR307W, strain GAS1, stronger effect = lower value
[13] = S. cerevisiae deletion strains, locus YNL153C, strain GIM3, stronger effect = lower value
[14] = S. cerevisiae deletion strains, locus YOL006C, strain TOP1, stronger effect = lower value
[15] = S. cerevisiae deletion strains, locus YPL055C, strain LGE1, stronger effect = lower value
[16] = S. cerevisiae deletion strains, locus YPL241C, strain CIN2, stronger effect = lower value
[17] = S. cerevisiae deletion strains, locus YAL040C, strain CLN3, stronger effect = lower value
[18] = S. cerevisiae deletion strains, locus YCL061C, strain MRC1 (second series), stronger effect = lower value
[19] = S. cerevisiae deletion strains, locus YDR363W, strain ESC2, stronger effect = lower value
[20] = S. cerevisiae deletion strains, locus YER002W, strain NOP16, stronger effect = lower value
[21] = S. cerevisiae deletion strains, locus YNL175C, strain NOP13, stronger effect = lower value
[22] = S. cerevisiae deletion strains, locus YNL197C, strain WHI3, stronger effect = lower value
[23] = S. cerevisiae deletion strains, locus YNL224C, strain SQS1, stronger effect = lower value
[24] = S. cerevisiae deletion strains, locus YOR083W, strain WHI5 (second series), stronger effect = lower value

Measured: normalized growth

COC(=O)c1cc(OC)c(OC)cc1-n1c(C)ccc1C
inactive: [1] 0.999 | [2] 0.994 | [3] 0.975 | S. cerevisiae deletion strains, locus YDL134C, strain PPH21, stronger effect = lower value 1.03 | [4] 0.947 | [5] 1.01 | [6] 0.987 | [7] 1 | [8] 0.999 | S. cerevisiae deletion strains, locus YHR087W, strain rtc3, stronger effect = lower value 0.983 | S. cerevisiae deletion strains, locus YJR043C, strain POL32, stronger effect = lower value 0.985 | S. cerevisiae deletion strains, locus YJR075W, strain HOC1, stronger effect = lower value 0.963 | [9] 1.01 | [10] 0.993 | S. cerevisiae deletion strains, locus YLR058C, strain SHM2 (second series), stronger effect = lower value 0.995 | S. cerevisiae deletion strains, locus YLR085C, strain ARP6, stronger effect = lower value 1.01 | S. cerevisiae deletion strains, locus YLR262C, strain YPT6, stronger effect = lower value 0.957 | S. cerevisiae deletion strains, locus YML094W, strain GIM5, stronger effect = lower value 1 | S. cerevisiae deletion strains, locus YMR219W, strain ESC1, stronger effect = lower value 0.998 | [11] 0.91 | [12] 0.948 | [13] 0.983 | S. cerevisiae deletion strains, locus YNL298W, strain CLA4 (second series), stronger effect = lower value 1.02 | S. cerevisiae deletion strains, locus YNL322C, strain KRE1, stronger effect = lower value 0.99 | S. cerevisiae deletion strains, locus YNR030W, strain Alg12, stronger effect = lower value 1.01 | [14] 1 | [15] 0.877 | [16] 1 | S. cerevisiae deletion strains, locus YPR135W, strain CTF4, stronger effect = lower value 0.915 | S. cerevisiae strains, strain wild type, stronger effect = lower value 1.01

CC(=O)O[C@@H]1CC2C(C)(C)C(=O)CC[C@]2(C)C2CC[C@]3(C)C(=CC(=O)O[C@H]3c3ccoc3)[C@@]21C (stereo not given in full)
inactive: [1] 0.988 | S. cerevisiae deletion strains, locus YBR021W, strain FUR4, stronger effect = lower value 0.989 | [2] 0.939 | S. cerevisiae deletion strains, locus YCL029C, strain bik1, stronger effect = lower value 0.985 | S. cerevisiae deletion strains, locus YDL035C, strain GPR1, stronger effect = lower value 0.964 | S. cerevisiae deletion strains, locus YDL074C, strain BRE1, stronger effect = lower value 0.954 | [3] 1 | S. cerevisiae deletion strains, locus YDL185W, strain tfp1, stronger effect = lower value 0.966 | S. cerevisiae deletion strains, locus YDL192W, strain arf1, stronger effect = lower value 0.971 | S. cerevisiae deletion strains, locus YDR101C, strain arx1, stronger effect = lower value 0.959 | S. cerevisiae deletion strains, locus YDR162C, strain NBP2, stronger effect = lower value 0.98 | S. cerevisiae deletion strains, locus YDR318W, strain mcm21, stronger effect = lower value 0.992 | S. cerevisiae deletion strains, locus YDR388W, stronger effect = lower value 0.995 | S. cerevisiae deletion strains, locus YDR502C, strain sam2, stronger effect = lower value 1.01 | [5] 0.972 | S. cerevisiae deletion strains, locus YER110C, stronger effect = lower value 0.978 | S. cerevisiae deletion strains, locus YER155C, strain BEM2, stronger effect = lower value 0.991 | S. cerevisiae deletion strains, locus YER167W, strain BCK2, stronger effect = lower value 0.97 | S. cerevisiae deletion strains, locus YGL078C, strain dbp3, stronger effect = lower value 1.01 | S. cerevisiae deletion strains, locus YGL086W, strain mad1, stronger effect = lower value 0.998 | S. cerevisiae deletion strains, locus YGL248W, strain PDE1, stronger effect = lower value 0.999 | [6] 1.02 | S. cerevisiae deletion strains, locus YGR135W, strain pre9, stronger effect = lower value 1.07 | S. cerevisiae deletion strains, locus YGR252W, strain gcn5, stronger effect = lower value 1.03 | [8] 1.06 | S. cerevisiae deletion strains, locus YHR079C, strain IRE1 (second series), stronger effect = lower value 0.975 | S. cerevisiae deletion strains, locus YHR079C, strain IRE1, stronger effect = lower value 1.04 | S. cerevisiae deletion strains, locus YHR094C, strain hxt1, stronger effect = lower value 0.991 | S. cerevisiae deletion strains, locus YHR129C, strain ARP1, stronger effect = lower value 0.989 | S. cerevisiae deletion strains, locus YHR200W, strain rpn10, stronger effect = lower value 1 | S. cerevisiae deletion strains, locus YIL066C, strain RNR3, stronger effect = lower value 0.948 | S. cerevisiae deletion strains, locus YIL073C, strain SPO22, stronger effect = lower value 0.977 | S. cerevisiae deletion strains, locus YIL125W, strain kgd1, stronger effect = lower value 0.993 | S. cerevisiae deletion strains, locus YIR030C, strain dcg1, stronger effect = lower value 0.987 | S. cerevisiae deletion strains, locus YJL095W, strain BCK1, stronger effect = lower value 1.05 and 1.06 | S. cerevisiae deletion strains, locus YJL134W, strain LCB3, stronger effect = lower value 0.98 | S. cerevisiae deletion strains, locus YJL168C, strain set2, stronger effect = lower value 0.988 | S. cerevisiae deletion strains, locus YJL187C, strain SWE1 (second series), stronger effect = lower value 1.01 | S. cerevisiae deletion strains, locus YJR066W, strain TOR1, stronger effect = lower value 0.991 | S. cerevisiae deletion strains, locus YKL009W, strain mrt4, stronger effect = lower value 0.976 | S. cerevisiae deletion strains, locus YKL068W, stronger effect = lower value 0.991 | S. cerevisiae deletion strains, locus YKL085W, strain MDH1 (second series), stronger effect = lower value 0.995 | S. cerevisiae deletion strains, locus YKL085W, strain MDH1, stronger effect = lower value 0.995 | [9] 0.983 | S. cerevisiae deletion strains, locus YKR001C, strain vps1, stronger effect = lower value 0.974 | [10] 0.961 | S. cerevisiae deletion strains, locus YLR058C, strain SHM2, stronger effect = lower value 0.979 | S. cerevisiae deletion strains, locus YLR102C, strain apc9, stronger effect = lower value 0.99 | S. cerevisiae deletion strains, locus YLR113W, strain HOG1, stronger effect = lower value 1.03 | S. cerevisiae deletion strains, locus YLR268W, strain sec22, stronger effect = lower value 0.956 | S. cerevisiae deletion strains, locus YLR371W, strain rom2, stronger effect = lower value 0.967 | S. cerevisiae deletion strains, locus YLR418C, strain cdc73, stronger effect = lower value 1 | S. cerevisiae deletion strains, locus YML016C, strain PPZ1, stronger effect = lower value 0.978 | S. cerevisiae deletion strains, locus YML032C, strain rad52, stronger effect = lower value 0.982 | S. cerevisiae deletion strains, locus YML124C, strain tub3, stronger effect = lower value 0.992 | S. cerevisiae deletion strains, locus YMR078C, strain ctf18, stronger effect = lower value 0.989 | S. cerevisiae deletion strains, locus YMR223W, strain ubp8, stronger effect = lower value 1 | [12] 0.989 | S. cerevisiae deletion strains, locus YNL067W, strain RPL9B, stronger effect = lower value 1.04 | S. cerevisiae deletion strains, locus YNL183C, strain NPR1, stronger effect = lower value 0.989 | S. cerevisiae deletion strains, locus YNL233W, strain BNI4, stronger effect = lower value 1.03 | S. cerevisiae deletion strains, locus YNL250W, strain rad50, stronger effect = lower value 0.992 | S. cerevisiae deletion strains, locus YNL271C, strain bni1, stronger effect = lower value 0.993 | S. cerevisiae deletion strains, locus YNL298W, strain CLA4, stronger effect = lower value 0.989 | S. cerevisiae deletion strains, locus YNL307C, strain MCK1, stronger effect = lower value 0.982 | S. cerevisiae deletion strains, locus YNR052C, strain pop2, stronger effect = lower value 1.04 | [14] 0.932 | S. cerevisiae deletion strains, locus YOL012C, strain htz1 0.896 | S. cerevisiae deletion strains, locus YOL147C, strain pex11, stronger effect = lower value 0.984 | S. cerevisiae deletion strains, locus YOR061W, strain CKA2, stronger effect = lower value 0.934 | S. cerevisiae deletion strains, locus YOR069W, strain VPS5, stronger effect = lower value 0.996 | S. cerevisiae deletion strains, locus YOR136W, strain idh2, stronger effect = lower value 1 | S. cerevisiae deletion strains, locus YOR144C, strain elg1, stronger effect = lower value 0.997 | S. cerevisiae deletion strains, locus YOR184W, strain ser1, stronger effect = lower value 0.964 | S. cerevisiae deletion strains, locus YOR231W, strain MKK1, stronger effect = lower value 1.07 | S. cerevisiae deletion strains, locus YOR316C, strain cot1, stronger effect = lower value 0.997 | [16] 0.978 | S. cerevisiae deletion strains, locus YPL256C, strain CLN2, stronger effect = lower value 1.05 | S. cerevisiae deletion strains, locus YPR119W, strain clb2, stronger effect = lower value 0.992 | S. cerevisiae deletion strains, locus YPR141C, strain kar3, stronger effect = lower value 0.982 | S. cerevisiae deletion strains, locus YPR163C, strain tif3, stronger effect = lower value 0.99 | S. cerevisiae deletion strains, locus YPR167C, strain met16, stronger effect = lower value 0.992 | S. cerevisiae deletion strains, strain wtn01, stronger effect = lower value 0.967

Cc1cccc(C)c1NC(=O)C[N+](C)(C)C
inactive: [1] 1.03 | [17] 0.995 | [18] 1 | [19] 1.01 | [20] 1.01 | [6] 0.984 | [7] 1 | [13] 1.01 | [21] 0.993 | [22] 0.989 | [23] 1.01 | [24] 1.02

CC[N+](CC)(CC)CC(=O)Nc1c(C)cccc1C
inactive: [17] 0.958 | [18] 0.999 | [4] 1 | [19] 1.02 | [20] 1.01 | [6] 1.02 | [7] 1 | [11] 1 | S. cerevisiae deletion strains, locus YNL128W, strain TEP1, stronger effect = lower value 1.01 | [13] 0.995 | [21] 1 | [22] 1.01 | [23] 0.999 | [24] 0.999 | [15] 1.01
